# Assay outcomes from PubChem.
# An excerpt weighted towards active compounds, which were near 7.1% of everything screened.
# ELG1 DNA repair: ELG1-dependent DNA repair inhibition | HEK293T ELG1-luciferase reporter, luminescence, 16 h; DNA damage induced by 5-fluorouridine | Potency, µM (series often up to 46.1 µM), for the others: at the highest dose activity change, negative = inhibition, usual class: inhibitors | 330,000 compounds, 2.3% hits; also: % is scaled to controls: 0 for no effect and ±100 for the full control effect; nearly all actives have a fitted effect of over 55% in size
#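 DMSO vehicle served as the neutral condition. Each well held 2,000 cells given 5-fluorouridine plus compound; after 16 hr at 37 °C/5% CO2, ONE-Glo was added and luciferase measured 30 min later.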
# AT treatment: potential ataxia-telangiectasia treatment | 320,000 compounds, 0.19% hits | F2112 A-T fibroblasts, KAP-1 phosphorylation AlphaLISA; neocarzinostatin DNA damage 30 min before lysis | Potency, µM (titrated, usually from 57.5 µM), for the others: top-dose activation, usual class: activators; also: % of control where 0% means no effect; nearly all actives have a fitted effect of over 45% in size
#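 hTERT-immortalized A-T patient fibroblasts (F2112), 500 cells/well in OPTI-MEM, 1% FBS, got compounds for 60 min, then NCS for 30 min at 37C. Lysates were then assayed for phospho-KAP-1 by AlphaLISA (anti-pKAP1 donor, anti-KAP1 acceptor beads), 6 hr at 25C.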
# SW480 rereplic: DNA re-replication induction in SW480 cells; Potency, µM (series often up to 46.1 µM), for inactives: at the highest dose re-replication activation, hits mostly activators; 340,000 compounds, 1.8% hits; SW480 DNA re-replication, Hoechst DNA content imaging, 48 h; also: % of control where 0% means no effect; nearly all actives have a fitted effect of over 55% in size
#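 Treated cells incubate 48 hr (37 C, 5% CO2), are stained 40 min with Hoechst, and nuclear fluorescence is enumerated; a rise in nuclei with high DNA signal marks re-replication.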
# MCF10A rereplic: induces DNA re-replication in MCF 10a normal breast cells. Potency, µM (top dose mostly 46.1 µM), for inactives: at the highest dose activity, positive = re-replication, most hits filed as activators. 350,000 compounds, 2.9% hits. MCF 10A DNA re-replication, Hoechst nuclear intensity, 48 h. AID 624296; also: % of control where 0% means no effect; nearly all actives have a fitted effect of over 50% in size
# ELG1 genotox: inducers of genotoxicity in HEK293T ELG1-luciferase cells | Potency, µM (highest dose often 46 µM), for inactives: top-dose activity change, positive = activation, usual class: activators | 330,000 compounds, 1.3% hits | HEK293T ELG1-luciferase reporter, luminescence, 16 h; also: % of control where 0% means no effect; nearly all actives have a fitted effect of over 60% in size
#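 ELG1-luciferase HEK293T cells, 2,000/well; compound pinned in; 16 hr, 37 °C, 5% CO2; ONE-Glo, 30 min RT; luminescence on CCD imager.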
# p53 reactivator: restores transcriptional activity of mutant p53 | H1299 p53-A138V BP100-luciferase reporter, luminescence, 24 h | Potency, µM (series often up to 92.2 µM), without a hit: at the highest dose activity change, positive = activation, actives largely listed as activators | 320,000 compounds, 0.063% hits | AID 504706; also: % of control where 0% means no effect; nearly all actives have a fitted effect of over 45% in size
#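 H1299 (p53-null), stable ts p53-A138V + BP100-Luc; 1000 cells/well, Opti-MEM/10% FBS; cpd 4 pt, 1:5; 24 h, 37 deg C, 5% CO2; detection reagent 10 min RT; luminescence.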
# Starred values were filed as active, the others as inactive; ? = inconclusive; · = no result given; [ ] = another dose, or the depositor's remark. Calls follow the shape of the dose curve; as a rule, active = well fitted curve in the direction sought with a large enough effect; inconclusive = small, poorly fitted or top-dose-only effect, or another doubt; inactive = no such curve, though single readings can be large; an effect the other way counts as inactive or inconclusive. Potency is read from the fitted curve at half-maximal effect.
SMILES,ELG1 DNA repair,AT treatment,SW480 rereplic,MCF10A rereplic,ELG1 genotox,p53 reactivator
CCOC(=O)C1=C(c2ccccc2)NC(N)=NC1c1ccc(OCc2ccc(Cl)cc2)c(OC)c1 (configuration not stated),15%,0%,?,18µM*,-5%,-12%
CCOC(=O)c1ccc(S(=O)(=O)N2CCN(CC(O)COc3cccc(C(C)=O)c3)CC2)cc1 (configuration not stated),13%,-9%,0%,?,-1%,-2%
COc1ccc(COc2cc(-c3cccc(OC)c3)nc3ccc(NC(=O)C(C)C)cc23)cc1,?,9%,15µM*,?,-2%,7%
CCOC(=O)c1c(C)[nH]c(N=Nc2cccc(C)c2)c1C,?,18%,1%,-1%,2.5µM*,?
O=C(Nc1ccccc1)/C(=C/c1ccccc1)c1ccccc1,10µM*,-2%,11%,12%,-3%,-4%
CC(C)c1nn2c(N)c(/C=C3\C=Nc4ccccc43)c(=O)nc2s1,-17%,-16%,-3%,?,4%,1%
CC(C)CNC(=S)N(Cc1ccco1)Cc1cc2cc3c(cc2[nH]c1=O)OCCO3,10µM*,1%,?,?,-2%,14%
COc1cc(/C=N/NC(=O)COc2ccc(Cl)cc2)ccc1OS(=O)(=O)c1ccc(C)cc1,?,-1%,-1%,17%,-10%,1%
COc1ccc(OC)c(N=c2oc3cc(O)ccc3cc2C(N)=O)c1,?,-4%,18µM*,16µM*,-1%,?
COc1ccc(/C=C/C(=O)c2ccc([N+](=O)[O-])o2)cc1OC,12µM*,?,?,?,?,-19%
CS(=O)(=O)Cc1ccc(C(=O)NC2CCSc3ccccc32)cc1 (configuration not stated),-6%,-2%,0%,-10%,-1%,-3%
COc1cc(/C=N/NC(=O)c2cccc([N+](=O)[O-])c2)ccc1OCc1ccccc1,?,8%,-7%,1%,-2%,-3%
COc1ccc(S(=O)(=O)N2CCC(NC(=O)c3cccnc3)CC2)cc1,8%,9%,-10%,-18%,-13%,-2%
N#Cc1ccc(-c2csc(NNC(=O)c3ccc(Br)cc3)n2)cc1,?,-7%,5.2µM*,?,-14%,5%
COc1ccccc1CCNC(=O)c1cccc(S(=O)(=O)N2CCc3ccccc3C2)c1,-12%,-4%,?,25%,1%,6%
Cc1cc(C(=O)Cn2cnc3ccccc3c2=O)c(C)n1C1CC1,?,-5%,-7%,0%,5.2µM*,10%
CCOC(=O)Nc1ccc2c(c1)N(C(=O)CN(CC)CC)c1ccccc1C=C2,8%,5%,3%,12µM*,0%,-7%
COCCCNC(=O)/C(C#N)=C/c1c(N2CCN(C)CC2)nc2c(C)cccn2c1=O,16%,-17%,?,?,0%,4%
O=c1c2ccccc2[nH]c2ccccc12,-14%,?,18µM*,122%,0%,5%
O=C(Nc1ccc(N2CCOCC2)c(Cl)c1)c1cccc(F)c1,?,·,1%,1%,2.3µM*,?
COc1ccc(Cc2noc(-c3ccc(C)cc3)n2)cc1,?,4%,-6%,13%,?,?
Cc1onc(-c2ccccc2Cl)c1C(=O)Nc1cccc2cccnc12,?,3%,13%,8.2µM*,-15%,?
O=C(Nc1ccc(Cl)c(S(=O)(=O)N2CCOCC2)c1)c1cc(-c2ccccn2)nc2ccccc12,18µM*,2%,11%[1.84 µM],14%,-10%,-3%
CC(C)(C)c1csc(NC(=O)c2ccc(Cl)s2)n1,15%,24%,?,?,4%,-2%
C=CCn1c(COc2cccc(C)c2C)nnc1SCC(=O)N1CCN(c2ccccc2)CC1,21µM*,-4%,?,?,-2%,-14%
SMILES,ELG1 DNA repair,AT treatment,SW480 rereplic,MCF10A rereplic,ELG1 genotox,p53 reactivator
O=C(O)c1cc2nc(-c3cccs3)cc(C(F)(F)F)n2n1,-1%,-1%,?,2%,-4%,0%
CCN(CC)c1ccc(NC(=O)c2c(C)noc2C)cc1,4%,10%,-2%,0%,10%,11%
C=CCC[C@H](Cc1ccc(F)cc1)C(=O)OC[C@H](Cc1c[nH]c2ccccc12)NC(=O)[C@@H](CC=C)CC(=O)N[C@@H](CO)Cc1ccccc1,?,-15%,-6%,?,16%,-11%
O=C1Nc2ccccc2Oc2cc([N+](=O)[O-])ccc21,?,13%,1%,-22%,-1%,-6%
CC(C)C(c1nnnn1Cc1cccs1)N1CCN(C(=O)c2ccco2)CC1 (configuration not stated),6.5µM*,-1%,-19%,1%,6%,-1%
COCc1ccc(O)c2ncccc12,?,·,26%,7.3µM*,-16%,8%
Cn1c(=O)c2c(nc(NCc3cccnc3)n2Cc2ccc(Cl)cc2)n(C)c1=O,21µM*,·,-1%,4%,-1%,-1%
N/C(=N\OC(=O)c1ccoc1)c1ccc(Br)cc1,?,10%,2%,-3%,3.7µM*,?
Cc1ccc(CSc2nc3ccccc3cc2C=O)cc1,?,5%,2.6µM*,21µM*,6%,16%
COc1cccc2sc(/N=C/N(C)C)nc12,?,5%,-6%,1%,6%,4%
CCN(CC)c1ccc(/C=N/NC(=S)NCc2ccccc2)c(O)c1,?,-2%,16µM*,16µM*,9%,10%
Cc1onc(-c2ccccc2Cl)c1C(=O)Nc1ccc(-c2cn3cccnc3n2)cc1,13µM*,?,0%,-3%,-8%,-3%
